The text below walks through data of PubChem BioAssay (NCATS).

Results filed as inconclusive are left out. Activity calls are given as the source filed them. Calls follow the shape of the dose curve; as a rule, active = well fitted cell-killing curve with a large enough effect; inconclusive = small, poorly fitted or top-dose-only effect, or effect the other way; inactive = no such curve, though single readings can be large or run the other way.

Test [1] can be described thus: Quantitative High-Throughput drug screen in 47 multiple myeloma cell lines against the NCATS MIPE library collection: XG6_PLB cell viability assay (AID 1919865). Also: nearly all actives have a fitted effect of over 40% in size. Summed up: (§1)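 Readout: median RLU from CellTiter-Glo after 5 min at room temperature. Preceding step was 48 h drug treatment of 500 cells/well at 37 °C, 5% CO2, with DMSO-only and media-only control wells.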

The nature of test [2]: Quantitative High-Throughput drug screen in 47 multiple myeloma cell lines against the NCATS MIPE library collection: XG1_PLB cell viability assay (AID 1919866). Also: nearly all actives have a fitted effect of over 35% in size. The gist of the method:
as §1

Test [3] in a line: Quantitative High-Throughput drug screen in 47 multiple myeloma cell lines against the NCATS MIPE library collection: VP6_DJ cell viability assay (AID 1919867). Also: nearly all actives have a fitted effect of over 40% in size. Summed up:
as §1

Test [4] is described as follows: Quantitative High-Throughput drug screen in 47 multiple myeloma cell lines against the NCATS MIPE library collection: PCM6_Riken cell viability assay (AID 1919870). Also: nearly all actives have a fitted effect of over 30% in size. The gist of the method: as §1
Test [5] in a line: Quantitative High-Throughput drug screen in 47 multiple myeloma cell lines against the NCATS MIPE library collection: RPMI8226_ATCC cell viability assay (AID 1919871). Also: nearly all actives have a fitted effect of over 30% in size. The gist of the method: as §1
A short description of test [6]: Quantitative High-Throughput drug screen in 47 multiple myeloma cell lines against the NCATS MIPE library collection: OPM2_DSMZ cell viability assay (AID 1919872). Also: nearly all actives have a fitted effect of over 30% in size. The gist of the method:
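Myeloma cell lines, 500 cells per well, exposed to MIPE 4.0 library compounds for 48 h at 37C, 5% CO2. Viability from ATP by CellTiter-Glo luminescence; normalised to DMSO (100%) and media-only (0%) wells.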

The nature of test [7]: Quantitative High-Throughput drug screen in 47 multiple myeloma cell lines against the NCATS MIPE library collection: KMS11_JCRBsus cell viability assay (AID 1919873). Also: nearly all actives have a fitted effect of over 50% in size. The gist of the method:
as §1

Test [8] in a line: Quantitative High-Throughput drug screen in 47 multiple myeloma cell lines against the NCATS MIPE library collection: PE2_PLB cell viability assay (AID 1919869). Also: nearly all actives have a fitted effect of over 35% in size. Summed up: as §1
Test [9] can be described thus: Quantitative High-Throughput drug screen in 47 multiple myeloma cell lines against the NCATS MIPE library collection: UTMC2_PLB cell viability assay (AID 1919868). Also: nearly all actives have a fitted effect of over 55% in size. The conditions noted are these: CellTiter-Glo ATP luminescence, 48 h; viability (% of DMSO control): at 45.8 µM (top of the series). The gist of the method: as §1
Potency is read from the fitted curve at half-maximal effect.

With `COc1ccc([C@@H]2CNC(=O)C2)cc1OC1CCCC1`, the Potency in test [1] is 1.32 µM (active); in test [2], 2.64 µM (active); in [3], 2.35 µM (active); in [4] it was 1.48 µM (active). Also, the Potency result in test [5], in [6] and in [7] was “inactive” in each case.

On to `CCC[C@H]1C[C@H](C(=O)N[C@@H]([C@@H]2O[C@@H](SC)[C@@H](O)[C@@H](O)[C@@H]2O)[C@H](C)Cl)N(C)C1`, for which the Potency entry in [1], in test [2], in [3], in test [8], in test [4] and in test [5] was “inactive” throughout. Further, the Potency result in [6] and in test [7] was “inactive” each time.

For the compound `COC(=O)[C@@H]1[C@H]2C[C@@H]3c4[nH]c5ccccc5c4CCN3C[C@@H]2CC[C@@H]1O`, the Potency entry in test [1], in test [2], in test [3], in test [9], in test [8] and in test [4] was “inactive” each time. Further, the Potency result in test [6] and in [7] was “inactive” each time.

Take `OCCN1C[C@H](O)[C@@H](O)[C@H](O)[C@@H]1CO`: the Potency entry in [1], in test [2], in test [3], in [8], in test [6] and in test [7] was “inactive” throughout.

With `O=c1c(O)c(-c2ccc(O)c(O)c2)oc2cc(O)ccc12`, the Potency in [1] was 18.7 µM (active); in test [2] it was 13.2 µM (active); in test [3], 14.8 µM (active); in [9] it was 13.2 µM (active); in test [8], 14.8 µM (active); in test [4], 9.35 µM (active). Further, the Potency in [6] is 23.5 µM (active).

In the case of `CS[C@H]1SC[C@@H]2C(=O)N(C)[C@H](C(C)C)C(=O)OC[C@H](NC(=O)c3cnc4ccccc4n3)C(=O)N[C@H](C)C(=O)N(C)[C@@H]1C(=O)N(C)[C@H](C(C)C)C(=O)OC[C@H](NC(=O)c1cnc3ccccc3n1)C(=O)N[C@H](C)C(=O)N2C`, the Potency was 0.001 µM (active) in test [1]; 0.0074 µM (active) in [2]; 0.001 µM (active) in test [3]; 0.001 µM (active) in test [8]; 0.001 µM (active) in test [4]; 0.0105 µM (active) in test [5]. Besides, the Potency in test [6] is 0.0083 µM (active); in [7], 0.0033 µM (active).

As to `CC(=O)N[C@H]1[C@@H]([C@H](O)[C@H](O)CO)OC(C(=O)O)=C[C@@H]1N=C(N)N`, the Potency entry in test [1], in test [2], in [3], in [8], in test [4] and in [5] was “inactive” each time. The Potency result in [6] and in [7] was “inactive” throughout.

In the case of `O=C(NC1CC1)c1cccc(-c2ccc3c(NC(=O)C4CC4)n[nH]c3c2)c1`, the Potency is 1.48 µM (active) in test [1]; 1.05 µM (active) in test [2]; 9.35 µM (active) in test [3]; 14.8 µM (active) in [6]; 7.43 µM (active) in test [7].

With `NC(=O)Nc1cc(-c2ccc(CN3CCOCC3)cc2)sc1C(N)=O`, the Potency was 0.743 µM (active) in test [1]; 0.132 µM (active) in [2]; 0.833 µM (active) in test [3]; 1.48 µM (active) in [8]; 1.66 µM (active) in test [4]; 7.43 µM (active) in test [5]. Moreover, in [7], the Potency is 11.8 µM (active).

`C[C@@H]1C(=O)O[C@H]2CC34[C@H]5C[C@@H](C(C)(C)C)C36[C@H](OC(=O)[C@@H]6O)O[C@@]4(C(=O)O5)[C@]21O` (some centres not stated): the Potency result in test [1], in test [2], in [3], in test [9], in test [8] and in test [5] was “inactive” throughout. The Potency result in test [6] and in [7] was “inactive” in each case.

For `CC(=O)NCC(=O)N1[C@H]2CC[C@H]1c1cc(Nc3ncc(C(F)(F)F)c(NC4CCC4)n3)ccc12`, the Potency in [1] is 1.18 µM (active); in test [2], 0.332 µM (active); in test [3], 0.833 µM (active); in [9], 0.118 µM (active); in [8], 1.66 µM (active); in test [4], 1.87 µM (active). In addition, the Potency in test [5] is 5.9 µM (active); in test [7], 0.0662 µM (active).

Consider `CN1CCc2c(c3ccccc3n2Cc2ccc(C(=O)NO)cc2)C1`, for which the Potency is 8.33 µM (active) in test [1]; 11.8 µM (active) in test [2]; 9.35 µM (active) in test [3]; 2.64 µM (active) in [9]; 23.5 µM (active) in [8]; 16.6 µM (active) in test [4]. The Potency in test [7] is 20.9 µM (active).

Take `C=C(C)[C@@H]1CC[C@]2(C(=O)O)CC[C@]3(C)[C@H](CC[C@@H]4[C@@]5(C)CC[C@H](O)C(C)(C)[C@@H]5CC[C@]43C)[C@@H]12`: the Potency in test [1] is 2.96 µM (active); in test [3], 7.43 µM (active); in test [5], 5.26 µM (active). The Potency result in test [2], in test [8], in [6] and in [7] was “inactive” in each case.

Regarding `OC[C@@H](O)[C@@H](O)[C@H](O)[C@@H](O)CO`, the Potency entry in test [1], in test [2], in test [3], in [8], in test [4] and in test [5] was “inactive” each time. The Potency result in test [7] is “inactive”.

Take `OCCNC1CCCc2c1[nH]c1ccc(-c3ccccc3)cc21` (configuration not stated): the Potency in test [1] is 26.4 µM (active); in test [2], 9.35 µM (active); in [3], 8.33 µM (active); in [8] it was 14.8 µM (active); in [4] it was 11.8 µM (active); in test [5] it was 26.4 µM (active). Moreover, in test [7], the Potency is 2.96 µM (active).

Take `N[C@H]1CN(c2c(F)cc3c(=O)c(C(=O)O)cn(C4C[C@@H]4F)c3c2Cl)CC12CC2` (some centres not stated): the Potency entry in [1], in test [2], in test [3], in test [8], in test [4] and in test [7] was “inactive” throughout.

Take `CC(C=CC=C(C)C=CC1=C(C)CCCC1(C)C)=CC=CC=C(C)C=CC=C(C)C=CC1=C(C)CCCC1(C)C`: the Potency in [1] is 5.26 µM (active); in [2], 16.6 µM (active); in test [3], 23.5 µM (active); in test [4], 23.5 µM (active). Also, the Potency entry in test [6] is “inactive”.

For the compound `CN(C)c1ccc2cc(C(=O)N[C@@H](CCCN=C(N)CCl)C(=O)NCc3ccccc3)ccc2c1`, the Potency in test [1] is 0.935 µM (active); in [2], 1.18 µM (active); in [3], 4.69 µM (active); in test [8], 8.33 µM (active); in [4] it was 4.18 µM (active); in [5], 18.7 µM (active). In addition, the Potency is 18.7 µM (active) in [6] and 7.43 µM (active) in test [7].
